Results on 40 compounds are retold here after PubChem BioAssay (Tox21).

Structures are written as SMILES. Records with an inconclusive call do not appear. A number with no mark means an inactive call. Calls of active or inactive are those of the source. The call rests on the fitted dose curve; in most records, active means well fitted activation curve with a large enough effect in the repeat runs; inconclusive means weak or mixed curves; inactive means no such curve, though single readings can be large or run the other way.
On the % scale 0 is the no-effect control and ±100 the full control effect; potency means the concentration at half of the fitted maximal effect.

For this assay, the target named is Nuclear receptor subfamily 1 group I member 3 (Homo sapiens) (UniProt Q14994). As to the kind of experiment: qHTS assay to identify small molecule agonists of the constitutive androstane receptor (CAR) signaling pathway (AID 1224839). Further: nearly all actives have a fitted effect of over 15% in size.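 On activation: HepG2 cells stably carrying human CAR and a CYP2B6 luciferase reporter.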 Particulars: HepG2 hCAR CYP2B6-luciferase, agonist mode, 24 h; series mostly up to 92.4 µM; activation: at the top concentration. The source says: National Center for Advancing Translational Sciences [NCATS] NIH Chemical Genomics Center [NCGC] U.S. Environmental Protection Agency [EPA] National Institutes of Environmental Health Sciences [NIEHS] National Toxicology Program [NTP] Assay overview: The constitutive androstane receptor (CAR) is a nuclear receptor which regulates multiple drug metabolizing enzymes (DMEs) and transporters. Activating CAR will generally increase the transcription and subsequent translation of CYP2B6 and CYP3A4. These two DMEs represent about 50% of the drug metabolizing potential in the body. […] Recently, there have also been studies performed indicating CARs role in energy metabolism and cancer therapy. Therefore, inducing CARs activity could have a potential effect on diabetes and cancer. Identifying environmental toxins and compounds which modulate CAR, through the use of the Tox21 10K compound collection, will be an important step in determining the toxicity and potential therapeutic effects these factors will have on the human body.
Sequence of Nuclear receptor subfamily 1 group I member 3 (Homo sapiens) (Q14994 whole entry, looked up): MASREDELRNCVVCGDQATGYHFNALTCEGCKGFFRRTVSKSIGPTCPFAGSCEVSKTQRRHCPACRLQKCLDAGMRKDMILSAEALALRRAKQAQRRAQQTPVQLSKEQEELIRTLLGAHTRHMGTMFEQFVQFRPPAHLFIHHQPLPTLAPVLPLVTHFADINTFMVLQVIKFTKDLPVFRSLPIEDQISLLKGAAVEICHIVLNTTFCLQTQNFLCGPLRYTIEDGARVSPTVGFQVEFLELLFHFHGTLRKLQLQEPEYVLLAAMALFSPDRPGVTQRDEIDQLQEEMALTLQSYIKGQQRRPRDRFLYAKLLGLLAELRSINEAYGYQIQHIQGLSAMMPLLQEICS
Assay Protocol Summary: A double-stable (hCAR and CYP2B6-2.2kb) transfected cell line, derived from human hepatoma (HepG2) cells, was utilized for the duration of the quantitative high-throughput screens. The HepG2-CYP2B6-hCAR cells suspended in DMEM culture medium supplemented with 10% FBS, 5 ug/mL blasticidin, 0.5 mg/mL geneticin, 100 U/mL penicillin and 100 ug/mL streptomycin were dispensed at 2500 cells/4 uL/well in 1536-well white solid bottom plates using a Multidrop Combi. After the assay plates were incubated at 37 C/5% CO2 for 4 hrs, 23 nL of compounds at 15 concentrations (from 5-48 columns) or positive control (from 1 to 4 columns) were transferred to the assay plates using a Pintool station. One uL of PK11195, was added using a Flying Reagent Dispenser to generate a final concentration of 0.75 uM PK11195 inside each well. After a 24 hr incubation period at 37 C/5% CO2, four uL of ONE-Glo reagent was added into the assay plates using a Flying Reagent Dispenser. After a 30 min incubation period at room temperature, the luminescence intensity in the assay plates was measured using a ViewLux plate reader.
(In qHTS, concentration-response curves come from the screen itself.)
Take `Cc1cccc(C(C)(C)C)c1O`: the “activation” value was 2.39%.
Still for that read-out and setting: under `CC[C@@H]1C[C@H](N(Cc2cc(C(F)(F)F)cc(C(F)(F)F)c2)C(C)=O)c2cc(C(F)(F)F)ccc2N1C(=O)OC(C)C` stands -2.97%.
Consider `Oc1ccc(Cc2ccccc2)cc1`, for which the Potency is 56.6 µM (active).
For the compound `CCCCCCCCC(CO)CCCCCC` (stereo not given), the “activation” value is -1.47%.
On the same count and under the same terms, the same measure for `CN1CCC(=C2c3ccccc3CCc3sccc32)CC1`: -0.677% [at 42.5 µM].
Same read-out and setting: under `CC1=CC(=O)/C(=C(/C)O)C(=O)O1` stands -2.03%; under `OCC1CC2CC1C1CCC(CO)C21` (stereo not given), 1.97%; under `CCCCCC/C=C/C=O`, -3.22%.
On the same count and under the same terms, under `CN1CCC(=C2c3ccccc3C=Cc3ccccc32)CC1` stands -1.96% [at 42.5 µM].
Consider `CCOC(=O)[C@H](CCc1ccccc1)N[C@H]1CCc2ccccc2N(CC(=O)O)C1=O`, for which the “activation” value is 3.54% [at 42.5 µM].
As to `CCOc1ccc(NC(=O)CC(C)=O)cc1`, the “activation” value was 7.32%.
Regarding `CC[C@H](C)[C@H](N)C(=O)O`, the “activation” value is 0.122% [at 42.5 µM].
Turning to `CC(=O)[C@@]1(O)CC[C@H]2[C@@H]3C[C@H](C)C4=CC(=O)CC[C@]4(C)[C@H]3CC[C@@]21C`, the Potency is 21.1 µM (active).
The same measure, in the same setting: the same measure for `Cc1cccc(OCCOc2cccc(C)c2)c1`: 29 µM (active).
`CCOC(=O)CC(C)C`: the “activation” value is -3.78%.
The same measure, in the same setting: under `C=CCCCCCC` stands 0.0199%; under `CC(=O)Nc1ccc(/C=N/NC(N)=S)cc1`, 4.38% [at 42.5 µM]; under `C=Cc1c(C)c2cc3[nH]c(cc4nc(cc5nc(cc1[nH]2)C(C)=C5CCC(=O)O)C(CCC(=O)O)=C4C)c(C)c3C=C`, -5.52% [at 42.5 µM].
On the same count and under the same terms, the same measure for `Nc1ccc(C(=O)Nc2ccccc2N)cc1`: 0.471% [at 42.5 µM]; for `FC(F)(F)C(F)(F)C(F)(F)C(F)(F)C(F)(F)C(F)(F)CCI`: 11.6% [at 42.5 µM]; for `CC(C)(C)c1cc(CCC(=O)OCC(COC(=O)CCc2cc(C(C)(C)C)c(O)c(C(C)(C)C)c2)(COC(=O)CCc2cc(C(C)(C)C)c(O)c(C(C)(C)C)c2)COC(=O)CCc2cc(C(C)(C)C)c(O)c(C(C)(C)C)c2)cc(C(C)(C)C)c1O`: 2.33% [at 42.5 µM].
Same read-out and setting: the same measure for `CC1(C)CCC(C)(C)c2cc(NC(=O)c3ccc(C(=O)O)cc3)ccc21`: 0.953% [at 42.5 µM].
As to `CNCC[C@@H](Oc1ccccc1C)c1ccccc1`, the “activation” value was -2.91% [at 42.5 µM].
For the compound `c1ccc(OCc2ccc(CCCN3CCOCC3)cc2)cc1`, the Potency is 29.8 µM (active).
`Cc1ncsc1CCO`: the “activation” value is -2.91%.
The same measure, in the same setting: under `NCCCN(CCO)CCO` stands 0.0237%; under `OC(CCN1CCCCC1)(c1ccccc1)C1CCCCC1` (stereo not given), -2.95% [at 42.5 µM].
Same read-out and setting: the same measure for `CC(Cc1cccc(C(F)(F)F)c1)NCCOC(=O)c1ccccc1` (stereo not given): 0.894% [at 42.5 µM]; for `CC1=CCC(C(C)C)C=C1` (stereo not given): -0.865%.
Same read-out and setting: the same measure for `Oc1ccc(O)c2c(O)cccc12`: 8.88%.
With `CCCCCCOC(=O)CCC`, the “activation” value was -2.85%.
On the same count and under the same terms, under `CN(c1nccc(=O)[nH]1)C1CCN(c2nc3ccccc3n2Cc2ccc(F)cc2)CC1` stands 4.63% [at 42.5 µM].
On to `N#Cc1cc2ccccc2c2ccccc12`, for which the Potency is 27.4 µM (active).
As to `Cn1c(N)nc2nc[nH]c2c1=O`, the “activation” value is -12.8%.
Still for that read-out and setting: the same measure for `C=CC[N+]1([C@H]2C[C@H]3[C@@H]4CC[C@H]5C[C@H](OC(C)=O)[C@@H](N6CCCCC6)C[C@]5(C)[C@H]4CC[C@]3(C)[C@H]2OC(=O)CC)CCCCC1`: -3.68% [at 42.5 µM].
On the same count and under the same terms, under `Cc1ccc(O)c([C@H](CCN(C(C)C)C(C)C)c2ccccc2)c1` stands -6.35% [at 42.5 µM]; under `O=C1[C@H](CC[C@H](O)c2ccc(F)cc2)[C@@H](c2ccc(O)cc2)N1c1ccc(F)cc1`, -2.02% [at 42.5 µM].
Consider `ClC(Cl)(Cl)c1ccc(C(Cl)(Cl)Cl)cc1`, for which the “activation” value was 2.46%.
On the same count and under the same terms, under `Cc1occc1S` stands -0.37%; under `COc1ccc(C(C)=O)cc1`, -1.24%.
